Data: the supplement of paper PMC10849652
Targets with a hit are over-represented here; the source holds about 8,800 in all. About 0.5% of all pairs of compound and target were hits.

Legend:
Assay in all cases: log2 fold change, soluble protein after heating vs DMSO (PISA); higher = thermal stabilisation; K562 lysate, 10 uM; active = over 0.2 and 3.5 SD of the protein, either way, in both replicates (recomputed)
ibrutinib = compound: C=CC(=O)N1CCC[C@@H](n2nc(-c3ccc(Oc4ccccc4)cc3)c3c(N)ncnc32)C1 [ibrutinib]
Outline: (§1)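 A 30 min treatment with 10 μM compound was applied to crude K562 extract at 1 mg/mL protein in PBS pH 7.4 with 1 mM MgCl2. Heating for 3 min spanned 48°C-58°C, after which aliquots were pooled, adjusted to 0.5% NP-40 at 4°C and spun at 21,000xg for 90 min. TMTpro 16plex LC-MS/MS of the supernatant, with channel sums equalised, gave values recorded as log-two fold change in thermal stability against solvent controls, from duplicates.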

[1] = compound: CC(=O)c1cnc2ccc(-c3cc(Cl)c(O)c(Cl)c3)nc2c1N[C@H]1CC[C@H](CN(C)C)CC1
Outline: as §1

ralimetinib = compound: CC(C)(C)Cn1c(N)nc2ccc(-c3[nH]c(C(C)(C)C)nc3-c3ccc(F)cc3)nc21 [ralimetinib]
Outline: as §1

[2] = compound: CC(C)(O)CC(=O)NCCn1ccc2ncnc(Nc3ccc(Oc4cccc(C(F)(F)F)c4)c(Cl)c3)c21
Outline: as §1

[3] = compound: CC(C)C1=C2N=C(C=C(N2N=C1)NCC3=CC=CC=C3)NCCCCCCN
Outline: as §1

[4] = compound: CC1=C(C(CC(=O)N1)C2=CC=C(C=C2)C(F)(F)F)C(=O)NC3=C(C=C4C(=C3)C=NN4)F
Outline: as §1

[5] = compound: CC1=C(C2=C(C=C1)C(=O)C3=CC=CC=C3N2CCCN)C
Outline: as §1

[6] = compound: CC1=C(C=C(C=C1)NC(=O)C2=CC(=CC=C2)C(C)(C)C#N)NC3=CC4=C(C=C3)N=CN(C4=O)C
Outline: as §1

[7] = compound: CC1=C(C=C(C=C1)NC(=O)C2=CC(=CC=C2)N(C)C)NC(=O)C3=CC=C(C=C3)O
Outline: as §1

[8] = compound: CC1=CC=C(C=C1)SC2=C3C=C(SC3=CN=C2)C(=O)N
Outline: as §1

Measured: log2 fold change

AKAP11 (UniProt Q9UKA4)
inactive: ibrutinib 0.032 | [1] -0.111 | ralimetinib 0.058 | [2] -0.068 | [3] 0.054 | [4] 0.065 | [5] -0.015 | [6] -0.002 | [7] 0.003 | [8] 0.085

ACIN1 (UniProt E7EQT4)
inactive: ibrutinib 0.049 | [1] -0.033 | ralimetinib 0.123 | [2] -0.052 | [3] 0.028 | [4] -0.017 | [5] -0.052 | [6] 0.094 | [7] -0.03 | [8] -0.002

ARAF (UniProt P10398)
inactive: ibrutinib 0.071 | [1] -0.012 | ralimetinib 0.029 | [2] -0.01 | [3] 0.058 | [4] -0.007 | [5] 0.004 | [6] 0.004 | [7] 0.041 | [8] 0.003

ACLY (UniProt P53396)
inactive: ibrutinib -0.002 | [1] 0.003 | ralimetinib 0.001 | [2] -0.011 | [3] 0.02 | [4] -0.02 | [5] 0.014 | [6] -0.014 | [7] -0.012 | [8] 0.054

ARHGEF2 (UniProt Q92974)
inactive: ibrutinib 0.028 | [1] -0.003 | ralimetinib 0.043 | [2] 0.005 | [3] 0.014 | [4] 0.008 | [5] -0.034 | [6] 0.047 | [7] 0.018 | [8] 0.01

ACAA1 (UniProt P09110)
inactive: ibrutinib 0.046 | [1] -0.012 | ralimetinib -0.054 | [2] -0.003 | [3] 0 | [4] -0.02 | [5] -0.016 | [6] 0.044 | [7] 0.001 | [8] -0.007

ACACB (UniProt O00763)
inactive: ibrutinib 0.051 | [1] 0.018 | ralimetinib 0.069 | [2] 0.032 | [3] 0.014 | [4] -0.036 | [5] 0.015 | [6] 0.021 | [7] 0.052 | [8] 0.022

AIMP2 (UniProt Q13155)
inactive: ibrutinib 0 | [1] 0.013 | ralimetinib 0.044 | [2] 0.015 | [3] 0.044 | [4] 0.002 | [5] 0.018 | [6] -0.005 | [7] 0.019 | [8] 0.028

ACBD6 (UniProt Q9BR61)
inactive: ibrutinib 0.007 | [1] 0.038 | ralimetinib 0.012 | [2] -0.039 | [3] 0.002 | [4] 0.034 | [5] 0.001 | [6] 0.062 | [7] 0.027 | [8] -0.057

ARHGAP21 (UniProt Q5T5U3)
inactive: ibrutinib 0.016 | [1] 0.047 | ralimetinib 0.017 | [2] -0.047 | [3] 0.022 | [4] 0.077 | [5] -0.053 | [6] 0.062 | [7] 0.052 | [8] -0.015

APOBEC3C (UniProt Q9NRW3)
inactive: ibrutinib -0.024 | [1] -0.047 | ralimetinib 0.005 | [2] -0.051 | [3] -0.01 | [4] 0 | [5] -0.025 | [6] 0.046 | [7] 0.019 | [8] -0.01

AFF1 isoform 2 (UniProt P51825)
Chain of UniProt P51825 (P51825 whole entry, looked up): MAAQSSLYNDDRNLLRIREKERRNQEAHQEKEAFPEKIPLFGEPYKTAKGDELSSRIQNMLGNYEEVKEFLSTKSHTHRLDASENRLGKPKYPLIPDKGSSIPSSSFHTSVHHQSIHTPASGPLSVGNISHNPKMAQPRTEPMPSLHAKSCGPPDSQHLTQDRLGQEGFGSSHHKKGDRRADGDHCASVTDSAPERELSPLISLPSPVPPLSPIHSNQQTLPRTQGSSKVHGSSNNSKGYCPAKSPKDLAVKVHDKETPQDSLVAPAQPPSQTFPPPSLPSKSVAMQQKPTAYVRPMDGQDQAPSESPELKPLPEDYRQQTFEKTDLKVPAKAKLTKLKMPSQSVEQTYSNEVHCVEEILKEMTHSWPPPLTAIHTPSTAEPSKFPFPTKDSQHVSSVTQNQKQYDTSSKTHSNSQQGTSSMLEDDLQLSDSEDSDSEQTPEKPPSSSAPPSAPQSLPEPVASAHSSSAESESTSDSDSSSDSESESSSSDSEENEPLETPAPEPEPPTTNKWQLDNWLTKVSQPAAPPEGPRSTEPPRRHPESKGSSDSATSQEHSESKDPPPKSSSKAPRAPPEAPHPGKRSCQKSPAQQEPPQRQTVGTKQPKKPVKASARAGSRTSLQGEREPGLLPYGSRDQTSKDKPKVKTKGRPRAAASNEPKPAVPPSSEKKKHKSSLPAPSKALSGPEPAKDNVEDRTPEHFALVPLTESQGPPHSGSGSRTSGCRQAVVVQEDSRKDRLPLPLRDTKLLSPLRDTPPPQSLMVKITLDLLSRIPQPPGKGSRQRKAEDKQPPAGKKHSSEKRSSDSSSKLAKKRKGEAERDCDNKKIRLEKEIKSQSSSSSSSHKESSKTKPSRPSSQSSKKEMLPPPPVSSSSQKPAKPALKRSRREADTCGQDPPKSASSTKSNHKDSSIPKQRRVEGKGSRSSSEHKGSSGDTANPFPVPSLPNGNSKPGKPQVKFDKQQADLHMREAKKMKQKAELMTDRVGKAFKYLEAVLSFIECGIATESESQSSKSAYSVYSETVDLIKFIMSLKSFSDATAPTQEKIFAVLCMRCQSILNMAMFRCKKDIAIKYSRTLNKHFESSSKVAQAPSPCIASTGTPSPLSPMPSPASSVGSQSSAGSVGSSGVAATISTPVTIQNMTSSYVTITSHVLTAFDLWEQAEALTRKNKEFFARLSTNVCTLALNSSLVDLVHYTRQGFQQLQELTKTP
inactive: ibrutinib 0.136 | [1] -0.028 | ralimetinib 0.078 | [2] -0.02 | [3] -0.001 | [4] 0.037 | [5] -0.047 | [6] 0.023 | [7] 0.02 | [8] -0.002

AKT1 (UniProt P31749)
Chain of UniProt P31749 (P31749 whole entry, looked up): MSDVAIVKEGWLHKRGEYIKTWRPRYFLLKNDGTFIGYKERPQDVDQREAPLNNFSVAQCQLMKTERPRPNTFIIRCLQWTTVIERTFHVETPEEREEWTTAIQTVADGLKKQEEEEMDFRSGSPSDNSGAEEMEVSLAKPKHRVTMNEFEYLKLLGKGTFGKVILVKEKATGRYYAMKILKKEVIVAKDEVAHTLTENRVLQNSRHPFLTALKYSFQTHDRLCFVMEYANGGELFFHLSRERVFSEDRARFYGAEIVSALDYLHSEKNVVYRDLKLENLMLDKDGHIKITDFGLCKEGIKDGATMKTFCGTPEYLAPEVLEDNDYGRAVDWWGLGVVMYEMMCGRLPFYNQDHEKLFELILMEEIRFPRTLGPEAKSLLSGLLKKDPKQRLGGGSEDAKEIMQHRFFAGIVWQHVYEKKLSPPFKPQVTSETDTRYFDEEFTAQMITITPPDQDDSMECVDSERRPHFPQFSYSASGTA
inactive: ibrutinib 0.028 | [1] 0.013 | ralimetinib 0.005 | [2] -0.023 | [3] 0.009 | [4] 0.003 | [5] -0.009 | [6] 0 | [7] -0.006 | [8] 0.019

ANP32A (UniProt P39687)
inactive: ibrutinib 0.003 | [1] -0.003 | ralimetinib 0.002 | [2] 0.188 | [3] -0.041 | [4] -0.029 | [5] 0.079 | [6] -0.025 | [7] -0.046 | [8] -0.018

APOB (UniProt P04114)
inactive: ibrutinib -0.025 | [1] -0.016 | ralimetinib -0.052 | [2] -0.195 | [3] 0.011 | [4] -0.02 | [5] -0.089 | [6] 0.063 | [7] -0.005 | [8] -0.036

ADD1 isoform 3 (UniProt P35611)
inactive: ibrutinib -0.006 | [1] -0.009 | ralimetinib 0 | [2] -0.01 | [3] -0.005 | [4] 0.007 | [5] -0.038 | [6] 0.005 | [7] -0.009 | [8] -0.019

AGL (UniProt P35573)
inactive: ibrutinib -0.007 | [1] 0.01 | ralimetinib 0.048 | [2] 0.018 | [3] -0.006 | [4] -0.004 | [5] 0.021 | [6] -0.017 | [7] 0 | [8] 0.027

ANKRD54 (UniProt Q6NXT1)
Chain of UniProt Q6NXT1 (Q6NXT1 whole entry, looked up): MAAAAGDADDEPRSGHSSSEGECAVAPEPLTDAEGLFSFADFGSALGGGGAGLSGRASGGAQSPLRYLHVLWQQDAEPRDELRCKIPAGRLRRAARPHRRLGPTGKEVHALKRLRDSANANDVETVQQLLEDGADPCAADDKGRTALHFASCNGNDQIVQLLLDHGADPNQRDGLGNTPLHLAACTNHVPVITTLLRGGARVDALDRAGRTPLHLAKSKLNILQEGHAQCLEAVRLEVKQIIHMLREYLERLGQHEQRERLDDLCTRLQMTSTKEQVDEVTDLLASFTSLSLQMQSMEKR
inactive: ibrutinib -0.054 | [1] -0.002 | ralimetinib 0.063 | [2] -0.006 | [3] 0.044 | [4] 0.003 | [5] 0.001 | [6] -0.006 | [7] 0.01 | [8] -0.023

AKAP8L (UniProt Q9ULX6)
active: [6] -0.271
inactive: ibrutinib 0 | [1] -0.046 | ralimetinib 0.002 | [2] -0.019 | [3] 0.009 | [4] -0.02 | [5] 0.003 | [7] 0.046 | [8] 0.032

AHCYL1 (UniProt O43865)
Chain of UniProt O43865 (O43865 whole entry, looked up): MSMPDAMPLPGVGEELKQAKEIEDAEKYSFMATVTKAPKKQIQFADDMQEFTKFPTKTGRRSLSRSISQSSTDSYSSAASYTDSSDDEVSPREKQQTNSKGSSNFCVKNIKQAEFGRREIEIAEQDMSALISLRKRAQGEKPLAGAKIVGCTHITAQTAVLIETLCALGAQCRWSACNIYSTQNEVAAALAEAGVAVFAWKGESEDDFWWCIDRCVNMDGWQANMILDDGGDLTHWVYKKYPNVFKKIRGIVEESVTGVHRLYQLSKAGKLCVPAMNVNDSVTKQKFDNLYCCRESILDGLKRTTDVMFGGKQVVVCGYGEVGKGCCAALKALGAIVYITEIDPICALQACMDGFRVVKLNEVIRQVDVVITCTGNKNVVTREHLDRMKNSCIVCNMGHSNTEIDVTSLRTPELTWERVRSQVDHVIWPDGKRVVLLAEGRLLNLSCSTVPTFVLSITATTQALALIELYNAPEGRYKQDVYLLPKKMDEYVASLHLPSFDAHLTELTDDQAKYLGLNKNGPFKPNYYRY
inactive: ibrutinib 0.014 | [1] -0.02 | ralimetinib -0.004 | [2] 0.022 | [3] 0.003 | [4] 0.016 | [5] -0.065 | [6] -0.028 | [7] 0.009 | [8] 0.021

ACSL1 (UniProt P33121)
Chain of UniProt P33121 (P33121 whole entry, looked up): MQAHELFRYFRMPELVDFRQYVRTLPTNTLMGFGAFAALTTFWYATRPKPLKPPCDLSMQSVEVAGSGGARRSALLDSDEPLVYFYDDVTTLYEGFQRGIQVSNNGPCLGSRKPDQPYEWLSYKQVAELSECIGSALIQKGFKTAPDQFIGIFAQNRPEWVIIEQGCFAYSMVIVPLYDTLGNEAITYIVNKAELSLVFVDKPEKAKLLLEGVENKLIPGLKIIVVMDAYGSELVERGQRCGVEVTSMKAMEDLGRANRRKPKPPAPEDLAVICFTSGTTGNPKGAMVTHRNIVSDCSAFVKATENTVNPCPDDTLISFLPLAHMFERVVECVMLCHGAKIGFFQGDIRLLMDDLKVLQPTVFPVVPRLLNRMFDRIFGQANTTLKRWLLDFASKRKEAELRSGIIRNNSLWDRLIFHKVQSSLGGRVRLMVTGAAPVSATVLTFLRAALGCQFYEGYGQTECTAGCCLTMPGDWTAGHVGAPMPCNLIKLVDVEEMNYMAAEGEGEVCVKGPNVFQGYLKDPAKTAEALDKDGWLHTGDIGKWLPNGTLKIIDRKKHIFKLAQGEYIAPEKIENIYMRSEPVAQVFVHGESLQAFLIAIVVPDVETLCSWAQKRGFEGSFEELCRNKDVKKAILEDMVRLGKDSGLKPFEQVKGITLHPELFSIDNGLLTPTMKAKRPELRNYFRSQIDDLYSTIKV
inactive: ibrutinib 0.009 | [1] 0.008 | ralimetinib -0.004 | [2] -0.075 | [3] 0.01 | [4] 0.024 | [5] 0.004 | [6] -0.01 | [7] 0.026 | [8] -0.004

ALDH1A1 (UniProt P00352)
Chain of UniProt P00352 (P00352 whole entry, looked up): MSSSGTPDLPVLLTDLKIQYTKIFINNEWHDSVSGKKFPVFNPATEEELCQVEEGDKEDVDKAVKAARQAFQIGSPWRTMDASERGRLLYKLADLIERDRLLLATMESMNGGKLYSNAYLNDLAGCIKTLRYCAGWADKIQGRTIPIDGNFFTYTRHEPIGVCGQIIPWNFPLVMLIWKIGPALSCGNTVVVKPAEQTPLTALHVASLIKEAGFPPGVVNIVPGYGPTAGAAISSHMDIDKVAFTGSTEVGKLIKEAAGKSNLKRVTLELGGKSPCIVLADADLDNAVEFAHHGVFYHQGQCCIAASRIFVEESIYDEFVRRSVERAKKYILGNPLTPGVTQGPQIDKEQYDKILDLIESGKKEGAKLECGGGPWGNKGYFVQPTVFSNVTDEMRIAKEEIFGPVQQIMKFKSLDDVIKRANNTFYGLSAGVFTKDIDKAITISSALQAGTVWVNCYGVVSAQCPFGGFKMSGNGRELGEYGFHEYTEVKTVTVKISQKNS
active: [5] 0.26
inactive: ibrutinib 0.092 | [1] 0.019 | ralimetinib 0.037 | [2] 0.037 | [3] -0.029 | [4] 0 | [6] -0.005 | [7] 0.028 | [8] 0.011

AMD1 (UniProt P17707)
inactive: ibrutinib -0.031 | ralimetinib -0.02 | [2] -0.013 | [3] -0.054 | [4] 0.019 | [5] -0.015 | [6] 0.155 | [7] -0.023 | [8] -0.119
active: [1] 0.464

AMPD3 isoform 4 (UniProt Q01432)
Chain of UniProt Q01432 (Q01432 whole entry, looked up): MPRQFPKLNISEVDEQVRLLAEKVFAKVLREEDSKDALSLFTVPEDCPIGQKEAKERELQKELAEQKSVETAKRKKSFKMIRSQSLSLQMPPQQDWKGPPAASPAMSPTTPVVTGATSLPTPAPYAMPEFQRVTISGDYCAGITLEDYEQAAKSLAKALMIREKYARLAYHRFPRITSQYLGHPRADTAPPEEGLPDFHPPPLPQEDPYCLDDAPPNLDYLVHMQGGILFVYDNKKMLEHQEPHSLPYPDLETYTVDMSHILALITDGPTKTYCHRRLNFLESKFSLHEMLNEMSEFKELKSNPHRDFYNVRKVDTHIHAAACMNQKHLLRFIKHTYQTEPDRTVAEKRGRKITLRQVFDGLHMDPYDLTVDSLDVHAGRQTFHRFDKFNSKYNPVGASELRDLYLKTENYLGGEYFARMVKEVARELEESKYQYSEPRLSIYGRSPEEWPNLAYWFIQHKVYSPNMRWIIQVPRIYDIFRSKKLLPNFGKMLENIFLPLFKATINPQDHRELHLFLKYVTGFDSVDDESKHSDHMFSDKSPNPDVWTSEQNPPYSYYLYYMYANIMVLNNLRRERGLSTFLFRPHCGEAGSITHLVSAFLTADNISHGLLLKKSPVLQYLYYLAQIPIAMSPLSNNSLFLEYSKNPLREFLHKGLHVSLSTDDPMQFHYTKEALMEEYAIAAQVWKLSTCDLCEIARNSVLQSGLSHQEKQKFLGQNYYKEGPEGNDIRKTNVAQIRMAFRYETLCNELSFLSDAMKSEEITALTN
inactive: ibrutinib 0.05 | [1] 0.001 | ralimetinib 0.037 | [2] -0.041 | [3] -0.019 | [4] -0.029 | [5] 0.011 | [6] 0.006 | [7] -0.004 | [8] -0.005

AGPAT1 (UniProt Q99943)
Chain of UniProt Q99943 (Q99943 whole entry, looked up): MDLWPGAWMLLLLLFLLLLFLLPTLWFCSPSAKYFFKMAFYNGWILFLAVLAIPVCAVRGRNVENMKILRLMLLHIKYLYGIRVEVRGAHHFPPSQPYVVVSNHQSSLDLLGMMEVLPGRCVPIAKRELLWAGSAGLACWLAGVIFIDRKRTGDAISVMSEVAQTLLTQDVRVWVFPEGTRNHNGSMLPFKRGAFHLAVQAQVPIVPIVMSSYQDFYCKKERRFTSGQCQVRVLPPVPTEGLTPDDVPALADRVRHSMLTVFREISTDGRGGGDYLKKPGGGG
inactive: ibrutinib -0.121 | [1] -0.05 | ralimetinib 0.027 | [2] -0.051 | [3] -0.026 | [4] 0.06 | [5] 0.012 | [6] 0.02 | [7] 0.043 | [8] 0.042

ALDH5A1 isoform 2 (UniProt P51649)
inactive: ibrutinib 0.041 | [1] 0.018 | ralimetinib -0.015 | [2] 0.001 | [3] -0.019 | [4] -0.01 | [5] 0.001 | [6] 0.021 | [7] -0.022 | [8] 0.011

ACTG1 (UniProt I3L4N8)
inactive: ibrutinib 0.191 | [1] 0.053 | ralimetinib -0.019 | [2] 0.065 | [3] -0.184 | [4] 0.038 | [6] -0.181 | [7] -0.006 | [8] 0.033
active: [5] -0.677

ACYP1 (UniProt P07311)
Chain of UniProt P07311 (P07311 whole entry, looked up): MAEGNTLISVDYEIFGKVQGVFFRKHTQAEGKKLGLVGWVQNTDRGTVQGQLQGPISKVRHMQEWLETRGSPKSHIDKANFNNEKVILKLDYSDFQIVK
inactive: ibrutinib 0.056 | [1] 0.027 | ralimetinib 0 | [2] -0.024 | [3] -0.011 | [4] -0.021 | [5] 0.015 | [6] -0.013 | [7] -0.024 | [8] 0.021

ALG13 (UniProt Q9NP73)
inactive: ibrutinib 0.118 | [1] 0.037 | ralimetinib 0.008 | [2] 0.026 | [3] 0.022 | [4] 0.065 | [5] -0.025 | [6] 0.063 | [7] 0.012 | [8] -0.001

ACACA isoform 4 (UniProt Q13085)
inactive: ibrutinib 0.038 | [1] 0.021 | ralimetinib 0.041 | [2] 0.013 | [3] 0.01 | [4] -0.027 | [5] -0.002 | [6] 0.021 | [7] 0.048 | [8] 0.035
